# CYP2C9 activ = activators of human CYP2C9. recombinant CYP2C9, luciferin-H conversion, luminescence; hits give high values; factor 1 = untreated enzyme, 0 = blocked. P11712. activation factor at 5 µM. 96,000 tested, 1.4% active;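 active means activation factor of 2 or more for CYP2C9 at a 5 µM dose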;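 further: 0 = sulfaphenazole-blocked wells and 1 = vehicle-only wells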
# E-sel TNF inh = blocks E-selectin expression induced by TNF alpha. HUVEC TNFa-induced E-selectin immunofluorescence, high content. inhibition, % at 2 µM. 120,000 tested, 0.71% active;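 active means inhibition above the batch mean plus 3 SD, and confirmed as a hit on visual image review, cut at about 43% in these data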;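 further: 0% = TNF-stimulated DMSO wells and 100% = unstimulated control wells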
# CYP2C19 inhib = inhibitors of human CYP2C19 | P33261 | inhibition, % at 5 µM | AID 778 | 96,000 tested, 21% active | CYP2C19 Supersomes, luciferin-H EGE luminescence, 30 min;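 active means CYP2C19 inhibition above a set limit at 5 µM in the primary screen, cut at about 50% in these data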;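 further: plate controls were negative control wells for no effect and 2.5 mM tranylcypromine positive control for full effect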
# Target sequence (P33261 whole entry, looked up): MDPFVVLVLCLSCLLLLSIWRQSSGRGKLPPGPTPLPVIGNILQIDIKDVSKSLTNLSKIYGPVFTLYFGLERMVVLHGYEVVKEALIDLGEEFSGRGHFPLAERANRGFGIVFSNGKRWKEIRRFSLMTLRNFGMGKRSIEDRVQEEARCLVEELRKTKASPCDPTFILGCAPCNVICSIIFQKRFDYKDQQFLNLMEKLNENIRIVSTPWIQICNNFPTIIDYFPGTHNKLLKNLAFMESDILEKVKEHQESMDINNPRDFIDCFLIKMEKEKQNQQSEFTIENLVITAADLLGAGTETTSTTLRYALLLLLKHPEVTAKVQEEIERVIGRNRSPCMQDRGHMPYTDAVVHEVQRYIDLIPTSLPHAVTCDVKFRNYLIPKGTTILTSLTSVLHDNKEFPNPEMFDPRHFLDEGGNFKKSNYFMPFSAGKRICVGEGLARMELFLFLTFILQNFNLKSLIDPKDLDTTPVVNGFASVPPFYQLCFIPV
# cytoskel mod = alters cytoskeleton assembly in HUVEC cells. inhibition, % at 2 µM. HUVEC TNFa F-actin phalloidin imaging, high content. 91,000 tested, 0.18% active. AID 836;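 active means inhibition above the batch mean plus 3 SD and confirmed as a hit by visual image inspection, cut at about 30% in these data, passing the limit was not always enough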
# CYP2C9 inhib = inhibitors of human CYP2C9. P11712. 96,000 tested, 20% active. inhibition, % at 5 µM. CYP2C9 Supersomes, luciferin-H conversion, luminescence;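 active means blocking of liver enzyme CYP2C9 beyond about 50% at 5 µM, limit read from the data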
# CYP2C19 act = cytochrome P450 2C19 (human) activation | recombinant CYP2C19, luciferin-H EGE luminescence; hits give high values; 0 = fully inhibited enzyme, 1 = untreated enzyme | activation factor at 5 µM | 96,000 tested, under 10 active | AID 1025;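 active means activation factor of at least 2 at 5 µM in the primary screen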;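 further: 0 = wells with 2.5 mM tranylcypromine and 1 = vehicle-only wells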
# An asterisk follows results filed as active; . = not tested or not shown. Only some compounds are listed: those with a hit (about 22% of all), similar ones and a draw of the others.
SMILES,CYP2C9 activ,E-sel TNF inh,CYP2C19 inhib,cytoskel mod,CYP2C9 inhib,CYP2C19 act
CC1(O)c2ccccc2C(=O)N1CCc1ccccc1F (stereo not drawn),0.8,-7.1,95.6*,14.4,24.8,0
CCCc1cc(=O)n2[nH]c(CCc3ccccc3)nc2n1,0.5,5.9,6.5,8.8,52.2*,0.9
CCCn1nnc(NC(=O)c2ccccc2Br)n1,1.3,-3.1,9.9,8.6,-32.0,0.9
COc1ccccc1N1CCN(CCC(=O)Nc2ccc3c(c2)OCO3)CC1,0.4,-5.8,54.4*,12.9,64.7*,0.5
O=C(Nc1cccnc1)Nc1ccc(F)c(Cl)c1,0.2,3.5,85.0*,16.7,75.9*,0.2
COc1ccc(CC(C)N2CCN(Cc3ccccc3)CC2)c(OC)c1 (stereo not drawn),1.1,-21.7,-6.5,.,-14.6,1.1
COc1ccc(NC(=O)CSc2nnc(Cc3ccccc3)o2)c(OC)c1,0.7,-16.9,70.8*,-4.8,25.7,0.3
CCOC(=O)/C(C#N)=C\c1ccc(OCC(=O)Nc2ccc(C)cc2C)c(OC)c1,0.7,-2.2,77.5*,-43.4,27.0,0.2
COc1cc(C(=O)Nc2nc3ccc(S(=O)(=O)N4CCOCC4)cc3s2)cc(OC)c1OC,0.2,-23.1,53.6*,-13.0,79.2*,0.5
CCC(CC)c1nnc(NC(=O)C2COc3ccccc3O2)s1 (stereo not drawn),.,.,.,19.4,.,.
CCOC(=O)C1=C(C(C)=O)C(c2cccnc2)C(C#N)=C(N)O1 (stereo not drawn),1,1.0,7.9,-2.2,3.9,0.9
CCCCC(c1nnnn1Cc1ccco1)N1CCN(C(=O)c2ccco2)CC1 (stereo not drawn),0.5,.,85.3*,8.8,50.7*,0.1
COc1ncnc2c1N[C@@](C)(O)c1c(F)c(F)c(F)c(F)c1S2,0.7,-48.2,85.9*,19.5,29.2,0.1
CC(C)OCCCNS(=O)(=O)c1ccc2c(c1)oc(=O)n2C,1.1,.,36.6,7.6,-12.7,0.6
CCOC(=O)c1cc(CC)sc1NC(=O)c1ccc(N2C(=O)CCC2=O)cc1,1,-31.0,-8.5,2.1,0.6,1.1
CCc1c(C)nc2ncnn2c1N1CCC(C(=O)N2CCN(c3ccc(F)cc3)CC2)CC1,0.9,55.3*,60.6*,10.3,5.7,0.4
Cc1nn(C)c(C)c1S(=O)(=O)N1CCC(C(=O)NCCC2=CCCCC2)CC1,2.1*,-19.9,-16.3,-9.4,-110.1,1.2
CCCCCCCOc1ccc(OC(=O)c2cccnc2)cc1,0.2,6.5,66.0*,-7.7,76.8*,0.3
C=CCN=C(NC#N)SCc1ccccc1Cl,0.8,4.4,89.4*,21.2,20.1,0.1
CCN1CCN(C(=O)CN(C)S(=O)(=O)c2ccc(Cl)cc2)CC1,1,3.8,1.8,8.0,-4.5,1
COC(=O)c1sccc1NC(=O)CSc1ccc(Cl)cc1,0.8,-23.2,5.8,-17.9,16.9,0.9
CCN(CC)c1ccc(NC(=O)c2cccc(OC)c2)c(C)c1,2.5*,-11.0,-3.0,3.1,-149.7,1
COc1ccc(N2C(=O)NC3CC2(C)Oc2ccc(Br)cc23)cc1OC (stereo not drawn),0.3,.,49.7,-14.0,74.1*,0.5
O=C(/C=C/Nc1ccc(F)c(F)c1)c1ccc(Br)cc1,.,12.5,.,.,.,.
Nc1nc2ccc(S(=O)(=O)N3CCCCC3)cc2s1,1.5,.,30.6,8.6,-46.1,0.7
SMILES,CYP2C9 activ,E-sel TNF inh,CYP2C19 inhib,cytoskel mod,CYP2C9 inhib,CYP2C19 act
Cc1ccc(-c2nnc(SCC(=O)Nc3nc4c(s3)CCCC4)n2C)cc1,0.7,11.5,7.1,10.0,34.7,0.9
CC12C(=O)N(Cc3ccco3)C(=O)C1C1c3ccccc3C2c2ccccc21 (stereo not drawn),0.6,.,57.4*,16.4,35.3,0.4
Cn1c(=O)c2c(nc(CN3CCN(c4ccccc4)CC3)n2CCCc2ccccc2)n(C)c1=O,.,-41.7,.,-0.2,.,.
CNC(=O)c1ccccc1NC(=O)c1ccco1,.,3.9,.,33.7*,.,.
CC(C)NC(=O)c1ccccc1NC(=O)/C=C/c1ccc([N+](=O)[O-])cc1,0.9,-53.1,-12.0,2.9,11.3,1.1
COc1ccc(CCNC(=O)CSc2nc3ccccc3o2)cc1,0,2.3,92.2*,-6.8,98.6*,0.1
CCOC(=O)CSc1nc(N)c(C#N)c(-c2ccc(OC)cc2)c1C#N,0.5,.,60.1*,-10.9,45.1,0.4
CC1CCN(S(=O)(=O)c2cccc(C(=O)Nc3ccccn3)c2)CC1,0.9,-10.1,6.4,4.0,10.1,0.9
CC(=O)NC1(c2ccc(F)cc2)CCN(C(=O)Nc2ccc(F)cc2F)CC1,0.8,-2.0,44.8,-36.6,21.3,0.6
Cc1cc(C(=O)Cn2nnc3ccccc3c2=O)c(C)n1-c1c(C)n(C)n(-c2ccccc2)c1=O,0.8,7.8,2.3,-39.0,23.3,1
C=C(C)c1cccc(C(C)(C)NC(=O)N2CCN(c3ccccc3OC)CC2)c1,.,19.7,.,.,.,.
COc1cccc(C2C=C(c3ccc(Br)s3)Nc3ncnn32)c1OC (stereo not drawn),0.2,-50.9,98.1*,.,83.3*,0
COc1ccc(-c2nc(C#N)c(NCc3ccccc3Cl)o2)cc1,1.1,-18.2,-18.9,9.6,-11.3,1.2
COc1cccc(NC(=O)CN(c2ccc(C)cc2)S(=O)(=O)c2c(C)nn(C)c2C)c1,0.2,-8.7,69.1*,-15.8,75.7*,0.3
O=C(NCc1ccc2[nH]c3c(c2c1)CCCC3)c1ccc(S(=O)(=O)N2CCCC2)cc1,.,-9.8,.,.,.,.
Nc1ccccc1OCCOCCOCCOc1ccccc1N,0.4,.,74.6*,.,60.3*,0.3
Cc1c(Br)c([N+](=O)[O-])nn1CC(=O)Nc1sc2c(c1C(=O)OC(C)C)CCCC2,1.2,63.8*,-14.7,7.7,-15.6,1.1
Cc1ccc(NC(=O)c2cnn(-c3ccccc3)c2NC(=O)c2ccco2)cc1,0.7,.,14.4,8.9,34.7,0.9
CCOc1ccccc1C(=O)N1CCC(n2nnc3cc(C(F)(F)F)ccc32)CC1,0.5,-16.1,68.5*,-2.1,53.1*,0.3
c1coc(-c2nc3nc4ccccc4nc3n2-c2ccc3c(c2)OCCO3)c1,0.4,-19.4,14.2,.,63.5*,0.9
Cn1ncc(N=Cc2ccccc2)c1C(=O)Nc1cccc(Cl)c1,0.4,11.4,-15.0,-39.9,55.7*,1.1
Cn1c(CN2CCCCC2)nc2cc(NS(=O)(=O)c3ccc(Cl)cc3)ccc21,0.3,-31.0,42.1,18.0,67.3*,0.6
O=C(c1ccc2ccccc2n1)N1CCN(c2ccccc2)CC1,1.4,-38.9,34.6,-15.0,-41.2,0.7
CC1=C(C(=O)OCc2ccccc2)C(c2cccnc2)c2c(n(C)c(=O)n(C)c2=O)N1 (stereo not drawn),0.4,5.0,93.6*,-11.4,59.6*,0.1
O=C(Nc1ccc2oc(-c3ccccc3F)nc2c1)c1ccc2c(c1)OCCO2,0.5,.,49.2,8.0,51.3*,0.5
CC(C)Cn1c2nc3ccccc3nc2c2c(=O)n(CCN3CCOCC3)cnc21,0.7,-0.9,8.1,1.7,25.5,0.9
COc1ccc(C2C3=C(Nc4ncnn42)c2ccccc2CC3)cc1OC (stereo not drawn),0.6,.,55.2*,-11.1,36.1,0.4
CCN(CC)S(=O)(=O)c1cccc(C(=O)N[C@H](C(=O)OCC(=O)NC(=O)NC)C(C)C)c1,0.8,-28.2,31.4,-17.4,23.8,0.7
Cc1cccc(OCCN2CSC(=S)N(C)C2)c1,0.1,.,78.7*,4.0,87.7*,0.2
